# PubChem BioAssay AID485288 (Southern Research Specialized Biocontainment Screening …, 2010)
# Potency and affinity values are given separately. Active and inactive are the calls of the source. A call without a number means that no potency is given here. The rule behind the calls is not given here.
# Target: Large T antigen (Simian virus 40) (UniProt P03070)
# Assay: SV40 large T antigen ATPase inhibitors, SAR follow-up, biochemical, ADP-Hunter detection, purified TAg, synthesized compounds, set 3 (AID 485288)
# Conditions: ADP-Hunter fluorescence; series mostly up to 100 µM
# Sequence of Large T antigen (Simian virus 40) (P03070 whole entry, looked up): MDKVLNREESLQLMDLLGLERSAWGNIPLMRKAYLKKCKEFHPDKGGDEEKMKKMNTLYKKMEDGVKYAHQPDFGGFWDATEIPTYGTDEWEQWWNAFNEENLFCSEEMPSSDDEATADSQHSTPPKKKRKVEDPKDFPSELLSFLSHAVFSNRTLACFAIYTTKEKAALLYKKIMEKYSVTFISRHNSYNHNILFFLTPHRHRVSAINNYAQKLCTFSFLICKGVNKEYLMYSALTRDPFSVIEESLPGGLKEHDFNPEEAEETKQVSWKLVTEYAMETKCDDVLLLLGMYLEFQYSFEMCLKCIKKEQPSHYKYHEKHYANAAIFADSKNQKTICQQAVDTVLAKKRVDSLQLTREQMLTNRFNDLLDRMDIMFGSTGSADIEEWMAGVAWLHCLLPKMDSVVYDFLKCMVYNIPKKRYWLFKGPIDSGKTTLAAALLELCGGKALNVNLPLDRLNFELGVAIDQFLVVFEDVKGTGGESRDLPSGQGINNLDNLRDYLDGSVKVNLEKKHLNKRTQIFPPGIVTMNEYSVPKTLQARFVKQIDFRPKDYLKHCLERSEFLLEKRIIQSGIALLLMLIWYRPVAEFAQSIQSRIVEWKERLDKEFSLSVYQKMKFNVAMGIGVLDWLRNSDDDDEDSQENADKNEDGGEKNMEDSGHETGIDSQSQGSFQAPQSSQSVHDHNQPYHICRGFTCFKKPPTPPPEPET
row,SMILES,outcome
1,Oc1ccccc1Cc1ccccc1O,inactive
2,CC(C)(c1ccc(O)cc1)c1ccc(Cl)cc1,inactive
3,FC(F)(c1nnnn1-c1ccccc1)c1nnc2ccccn12,inactive
4,CC(C)(c1nnnn1-c1ccc(Cl)cc1)N1CCN(C(=O)c2ccco2)CC1,inactive
5,Oc1ccc(Cl)cc1Cc1cc(Cl)ccc1O,inactive
6,Cc1ccc(-n2nnnc2C(C)(C)N2CCCCC2)cc1,inactive
7,CC(C)(c1nnnn1-c1ccccc1)N1CCOCC1,inactive
8,Cc1ccccc1-n1nnnc1C(C)(C)N1CCCC1,inactive
9,CC(=O)c1cc(C(C)(C)c2ccc(O)cc2)cc(C(C)=O)c1O,inactive
